Among all 5,500 compounds or so, about 2,000 (36%) were called active. Not shown: some 18% with an inconclusive outcome. No stated cut-off is given here; in the data, active means normalized growth mostly below about 0.91 (no sharp cut-off); inconclusive means no clear call, values can overlap the other calls; inactive means mostly above about 0.92. The list shows a part of the results.
Test: chemical genetic growth profiling, strain panel (AID 1159580);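 further: tested at 20 µM; growth read once vehicle control cultures reached saturation at 30 °C; 1 = growth at the plate median or of vehicle wells; lower values mean less growth of the strain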
Details: S. cerevisiae deletion strains, growth OD

Measured: normalized growth

Cc1ccc(S(=O)(=O)Nc2nc(-c3ccc(C)c(Cl)c3)c(C)s2)cc1
active: locus YHR030C, strain SLT2, hits give low values 1.77 [resistant] | locus YHR079C, strain IRE1, hits give low values 2.3 [resistant] | locus YJL095W, strain BCK1, hits give low values 1.77 [resistant] | locus YLR113W, strain HOG1, hits give low values 1.41 [resistant] | locus YOR231W, strain MKK1, hits give low values 2.03 [resistant] | locus YPL256C, strain CLN2, hits give low values 1.74 [resistant]
inactive: locus YAR019C, strain CDC15, hits give low values 0.994 | locus YBL105C, strain PKC1, hits give low values 0.99 | locus YBR135W, strain CKS1, hits give low values 0.98 | locus YBR136W, strain MEC1, hits give low values 0.991 | locus YBR160W, strain CDC28, hits give low values 0.988 | locus YDL017W, strain CDC7, hits give low values 0.991 | locus YDL028C, strain MPS1, hits give low values 0.988 | locus YDL101C, strain DUN1, hits give low values 0.989 | locus YDL108W, strain KIN28, hits give low values 0.993 | locus YDL132W, strain cdc53, hits give low values 0.983 | locus YDL214C, strain PRR2, hits give low values 0.989 | locus YDR052C, strain DBF4, hits give low values 0.983 | locus YDR054C, strain cdc34, hits give low values 0.989 | locus YDR226W, strain ADK1, hits give low values 0.985 | locus YDR477W, strain SNF1, hits give low values 1.04 | locus YER123W, strain YCK3, hits give low values 1.02 | locus YER133W, strain GLC7, hits give low values 1.02 | locus YFL009W, strain cdc4, hits give low values 0.989 | locus YFL029C, strain CAK1, hits give low values 0.998 | locus YFR003C, strain YPI1, hits give low values 0.992 | locus YFR019W, strain FAB1, hits give low values 1.02 | locus YFR028C, strain CDC14, hits give low values 0.99 | locus YGR040W, strain KSS1, hits give low values 1.02 | locus YGR092W, strain DBF2, hits give low values 1.01 | locus YHR205W, strain SCH9, hits give low values 0.942 | locus YIL147C, strain SLN1, hits give low values 0.983 | locus YJL128C, strain PBS2, hits give low values 0.925 | locus YJL157C, strain FAR1, hits give low values 1.02 | locus YJR016C, strain ILV3, hits give low values 0.979 | locus YJR066W, strain TOR1 (second series), hits give low values 1.04 | locus YKL048C, strain ELM1, hits give low values 0.986 | locus YKL067W, strain YNK1, hits give low values 0.997 | locus YKL101W, strain HSL1, hits give low values 0.981 | locus YKL193C, strain SDS22, hits give low values 0.986 | locus YKL203C, strain TOR2, hits give low values 1.08 | locus YLR133W, strain CKI1, hits give low values 0.995 | locus YLR403W, strain SFP1, hits give low values 1.02 | locus YML070W, strain DAK1, hits give low values 0.99 | locus YMR001C, strain CDC5, hits give low values 0.988 | locus YMR205C, strain PFK2 (second series), hits give low values 0.987 | locus YMR277W, strain FCP1, hits give low values 0.992 | locus YNL006W, strain LST8, hits give low values 0.981 | locus YNL020C, strain ARK1, hits give low values 0.996 | locus YNL161W, strain CBK1, hits give low values 0.992 | locus YNL207W, strain RIO2, hits give low values 0.996 | locus YNL222W, strain SSU72, hits give low values 0.996 | locus YNL307C, strain MCK1 (second series), hits give low values 0.982 | locus YOL078W, strain AVO1, hits give low values 0.991 | locus YOL136C, strain PFK27, hits give low values 0.987 | locus YOR061W, strain CKA2, hits give low values 1.02 | locus YOR119C, strain RIO1, hits give low values 1.05 | locus YOR329C, strain SCD5, hits give low values 0.985 | locus YPL031C, strain PHO85, hits give low values 1.02 | locus YPL153C, strain RAD53, hits give low values 1.01 | locus YPL204W, strain HRR25, hits give low values 1.03 | locus YPL209C, strain IPL1, hits give low values 0.986 | locus YPR025C, strain CCL1, hits give low values 0.985 | locus YPR106W, strain ISR1, hits give low values 0.992 | locus YPR111W, strain DBF20, hits give low values 0.987 | strain NNK1, hits give low values 0.995 | strain TSCII, hits give low values 0.994
